For one sequence, binding signal results are on record in PMC7862700, “An all-to-all approach to the identification of sequence-specific readers for epigenetic DNA modifications on cytosine”.

Common to all, as to assay: DAPPL (digital affinity profiling via proximity ligation, sequencing); 10 mM Tris-HCl pH 7.5, 50 mM NaCl, 1 mM DTT, 4% glycerol, room temperature, 30 min; GST-TFs on glutathione beads, 16-mer random dsDNA library, 0.1% formaldehyde crosslink after washing; high values mean tight binding
The target in one assay is T1, FEV (Homo sapiens, UniProt Q99581 1-238).
T1 sequence: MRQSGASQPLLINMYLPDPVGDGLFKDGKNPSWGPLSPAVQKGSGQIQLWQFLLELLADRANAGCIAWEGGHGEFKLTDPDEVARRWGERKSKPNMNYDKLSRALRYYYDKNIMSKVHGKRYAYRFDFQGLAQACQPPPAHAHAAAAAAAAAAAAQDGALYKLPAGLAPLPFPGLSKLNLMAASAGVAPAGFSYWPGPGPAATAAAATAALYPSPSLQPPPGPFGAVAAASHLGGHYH
The conditions noted are these: protein: recombinant; tags: N-terminal GST; dsDNA, one strand shown. An outline of the steps: (§1)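 In yeast, human transcription factors were expressed with a GST fusion, then pulled down on glutathione beads and given DNA barcodes. Pooled with a tag-only sample, they were exposed to 200 nmole of a 16-mer random double-stranded DNA library (Tris/NaCl/DTT/glycerol buffer, room temperature, 30 min), washed, crosslinked with 0.1% formaldehyde, proximity-ligated using BsaI/T4 ligase for 1 h at 37 °C, PCR-amplified and read on an Illumina NextSeq500. Each hexamer's frequency of reads for a factor, divided by the matching frequency for the tag-only sample, gives the binding signal.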

The target in a further assay is ETV5 (Homo sapiens, UniProt P41161 1-510). The conditions noted are these: protein: recombinant; tags: N-terminal GST; dsDNA, one strand shown. An outline of the steps:
as §1

A further assay has as its target HSF1 (Homo sapiens, UniProt Q00613 1-529). The following applies: protein: recombinant; tags: N-terminal GST; chain copies: 3; dsDNA, one strand shown. An outline of the steps: as §1
For another assay, the target named is T2, SPIC (Homo sapiens, UniProt Q8N5J4 1-248).
T2 sequence: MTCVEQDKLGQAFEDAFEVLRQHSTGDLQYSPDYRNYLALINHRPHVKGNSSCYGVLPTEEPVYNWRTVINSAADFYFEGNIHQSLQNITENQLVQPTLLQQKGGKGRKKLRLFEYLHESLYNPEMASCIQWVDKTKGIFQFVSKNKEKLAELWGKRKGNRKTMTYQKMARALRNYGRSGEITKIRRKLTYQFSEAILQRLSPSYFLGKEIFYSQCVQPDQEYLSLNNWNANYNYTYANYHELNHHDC
The following applies: protein: recombinant; tags: N-terminal GST; dsDNA, one strand shown. An outline of the steps: as §1

Another assay addresses ELF4 (Homo sapiens, UniProt Q99607 1-663). The following applies: protein: recombinant; tags: N-terminal GST; dsDNA, one strand shown. An outline of the steps: as §1
The target of the next assay is T3, ELK4 (Homo sapiens, UniProt P28324-2 1-405).
T3 sequence: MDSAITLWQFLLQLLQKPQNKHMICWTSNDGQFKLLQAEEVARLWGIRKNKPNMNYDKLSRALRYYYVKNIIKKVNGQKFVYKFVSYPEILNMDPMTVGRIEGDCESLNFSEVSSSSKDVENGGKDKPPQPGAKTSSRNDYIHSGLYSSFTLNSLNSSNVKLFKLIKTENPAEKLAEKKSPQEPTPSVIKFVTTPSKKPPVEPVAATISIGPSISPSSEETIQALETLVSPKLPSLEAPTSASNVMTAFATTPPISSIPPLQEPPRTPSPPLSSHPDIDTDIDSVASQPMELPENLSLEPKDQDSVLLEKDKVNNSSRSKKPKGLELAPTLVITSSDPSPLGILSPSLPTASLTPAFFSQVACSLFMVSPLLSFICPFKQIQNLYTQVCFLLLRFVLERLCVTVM
The following applies: protein: recombinant; tags: N-terminal GST; dsDNA, one strand shown. An outline of the steps:
as §1

Another assay addresses T4, ETV2 (Homo sapiens, UniProt O00321 1-342).
T4 sequence: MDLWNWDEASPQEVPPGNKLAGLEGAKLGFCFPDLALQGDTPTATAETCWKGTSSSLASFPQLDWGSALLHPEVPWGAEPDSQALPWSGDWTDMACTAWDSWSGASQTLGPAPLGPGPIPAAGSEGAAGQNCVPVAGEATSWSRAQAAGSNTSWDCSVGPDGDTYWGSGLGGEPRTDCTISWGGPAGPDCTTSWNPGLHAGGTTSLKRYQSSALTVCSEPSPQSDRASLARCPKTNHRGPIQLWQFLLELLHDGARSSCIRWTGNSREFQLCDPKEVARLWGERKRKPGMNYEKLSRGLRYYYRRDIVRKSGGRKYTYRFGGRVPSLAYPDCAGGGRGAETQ
The following applies: protein: recombinant; tags: N-terminal GST; dsDNA, one strand shown. An outline of the steps:
as §1

A further assay addresses T5, ELF3 (Homo sapiens, UniProt P78545 1-371).
T5 sequence: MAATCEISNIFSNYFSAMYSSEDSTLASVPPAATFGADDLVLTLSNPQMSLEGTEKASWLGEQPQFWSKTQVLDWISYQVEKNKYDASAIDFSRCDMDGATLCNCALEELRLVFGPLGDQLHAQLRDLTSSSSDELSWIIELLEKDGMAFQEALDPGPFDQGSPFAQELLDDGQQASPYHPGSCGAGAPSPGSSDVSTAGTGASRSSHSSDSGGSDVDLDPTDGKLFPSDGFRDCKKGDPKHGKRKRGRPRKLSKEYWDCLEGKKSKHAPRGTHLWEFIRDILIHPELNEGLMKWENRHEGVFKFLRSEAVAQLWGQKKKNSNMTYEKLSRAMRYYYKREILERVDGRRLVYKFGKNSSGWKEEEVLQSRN
The conditions noted are these: protein: recombinant; tags: N-terminal GST; dsDNA, one strand shown. An outline of the steps:
as §1

A further assay concerns the target CRX (Homo sapiens, UniProt O43186 1-299). The following applies: protein: recombinant; tags: N-terminal GST; dsDNA, one strand shown. An outline of the steps:
as §1

The target of a further assay is ETV1 (Homo sapiens, UniProt P50549 1-477). The following applies: protein: recombinant; tags: N-terminal GST; dsDNA, one strand shown. An outline of the steps: as §1
Sequence of ETV1 (P50549 whole entry): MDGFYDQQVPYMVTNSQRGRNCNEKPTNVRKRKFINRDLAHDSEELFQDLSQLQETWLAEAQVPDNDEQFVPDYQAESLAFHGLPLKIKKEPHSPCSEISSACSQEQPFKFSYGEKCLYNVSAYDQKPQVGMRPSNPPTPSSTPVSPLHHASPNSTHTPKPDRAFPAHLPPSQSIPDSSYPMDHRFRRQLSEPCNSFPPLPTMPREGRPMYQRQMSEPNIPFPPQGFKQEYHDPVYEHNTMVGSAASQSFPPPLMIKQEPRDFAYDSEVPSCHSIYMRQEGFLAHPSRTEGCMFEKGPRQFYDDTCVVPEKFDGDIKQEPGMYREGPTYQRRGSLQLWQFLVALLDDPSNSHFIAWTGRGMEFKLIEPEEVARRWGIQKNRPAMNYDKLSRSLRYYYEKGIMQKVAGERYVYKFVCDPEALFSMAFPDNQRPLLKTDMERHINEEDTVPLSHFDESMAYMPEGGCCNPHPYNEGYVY
A further assay deals with T6, ERF (Homo sapiens, UniProt P50548 1-548).
T6 sequence: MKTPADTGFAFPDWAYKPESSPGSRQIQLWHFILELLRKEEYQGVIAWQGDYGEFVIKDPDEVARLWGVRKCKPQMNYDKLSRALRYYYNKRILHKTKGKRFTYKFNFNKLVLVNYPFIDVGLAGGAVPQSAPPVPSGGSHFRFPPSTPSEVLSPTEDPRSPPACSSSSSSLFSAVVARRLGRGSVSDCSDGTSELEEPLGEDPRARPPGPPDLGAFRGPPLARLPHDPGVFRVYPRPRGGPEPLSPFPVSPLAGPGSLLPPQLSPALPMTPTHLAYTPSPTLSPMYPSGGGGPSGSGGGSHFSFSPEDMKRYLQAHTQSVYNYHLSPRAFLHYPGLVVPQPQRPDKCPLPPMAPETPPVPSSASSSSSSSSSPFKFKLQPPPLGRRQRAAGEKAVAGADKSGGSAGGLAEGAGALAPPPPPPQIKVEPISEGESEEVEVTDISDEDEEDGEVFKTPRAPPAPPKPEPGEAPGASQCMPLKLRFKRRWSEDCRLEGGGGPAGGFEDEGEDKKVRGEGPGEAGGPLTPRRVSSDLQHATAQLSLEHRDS
The conditions noted are these: protein: recombinant; tags: N-terminal GST; dsDNA, one strand shown. An outline of the steps: as §1

Another assay concerns the target T7, ETV3L (Homo sapiens, UniProt Q6ZN32 1-361).
T7 sequence: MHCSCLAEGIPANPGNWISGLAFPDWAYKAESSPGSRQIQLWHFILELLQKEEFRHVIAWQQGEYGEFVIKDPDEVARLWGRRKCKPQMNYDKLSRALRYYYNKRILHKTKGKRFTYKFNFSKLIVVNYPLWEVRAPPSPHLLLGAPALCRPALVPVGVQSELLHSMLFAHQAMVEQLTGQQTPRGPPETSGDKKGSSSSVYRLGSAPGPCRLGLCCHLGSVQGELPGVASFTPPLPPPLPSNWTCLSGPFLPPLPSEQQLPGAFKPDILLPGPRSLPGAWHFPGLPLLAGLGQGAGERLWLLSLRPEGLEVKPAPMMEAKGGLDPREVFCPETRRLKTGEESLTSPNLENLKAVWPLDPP
The conditions noted are these: protein: recombinant; tags: N-terminal GST; dsDNA, one strand shown. An outline of the steps: as §1

Another assay deals with T8, ETS2 (Homo sapiens, UniProt P15036 1-469).
T8 sequence: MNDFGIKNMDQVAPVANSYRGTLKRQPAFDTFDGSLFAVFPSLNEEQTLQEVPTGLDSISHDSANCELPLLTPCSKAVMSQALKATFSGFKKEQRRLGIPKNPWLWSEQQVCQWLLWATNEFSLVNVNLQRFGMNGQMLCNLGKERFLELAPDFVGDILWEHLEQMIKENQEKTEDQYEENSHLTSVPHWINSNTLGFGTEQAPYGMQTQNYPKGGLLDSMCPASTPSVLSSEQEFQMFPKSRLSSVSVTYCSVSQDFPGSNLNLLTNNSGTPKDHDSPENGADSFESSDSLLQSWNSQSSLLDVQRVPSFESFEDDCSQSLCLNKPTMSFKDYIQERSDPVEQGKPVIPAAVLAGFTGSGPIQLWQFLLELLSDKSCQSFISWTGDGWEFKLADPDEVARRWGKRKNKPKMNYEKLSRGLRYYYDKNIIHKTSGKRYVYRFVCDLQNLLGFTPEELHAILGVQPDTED
The conditions noted are these: protein: recombinant; tags: N-terminal GST; dsDNA, one strand shown. An outline of the steps:
as §1

The target in another assay is T9, SPDEF (Homo sapiens, UniProt O95238 1-335).
T9 sequence: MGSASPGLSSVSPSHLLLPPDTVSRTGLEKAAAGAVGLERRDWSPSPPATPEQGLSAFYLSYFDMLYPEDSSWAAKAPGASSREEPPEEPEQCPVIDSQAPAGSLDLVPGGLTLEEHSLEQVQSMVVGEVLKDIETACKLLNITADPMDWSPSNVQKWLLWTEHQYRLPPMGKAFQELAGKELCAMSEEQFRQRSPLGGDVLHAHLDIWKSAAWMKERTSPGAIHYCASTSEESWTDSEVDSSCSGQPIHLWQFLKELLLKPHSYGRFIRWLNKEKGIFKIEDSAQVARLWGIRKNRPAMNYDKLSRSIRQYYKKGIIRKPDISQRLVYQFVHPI
The following applies: protein: recombinant; tags: N-terminal GST; dsDNA, one strand shown. An outline of the steps:
as §1

The next assay concerns the target T10, ETV7 (Homo sapiens, UniProt Q9Y603 1-341).
T10 sequence: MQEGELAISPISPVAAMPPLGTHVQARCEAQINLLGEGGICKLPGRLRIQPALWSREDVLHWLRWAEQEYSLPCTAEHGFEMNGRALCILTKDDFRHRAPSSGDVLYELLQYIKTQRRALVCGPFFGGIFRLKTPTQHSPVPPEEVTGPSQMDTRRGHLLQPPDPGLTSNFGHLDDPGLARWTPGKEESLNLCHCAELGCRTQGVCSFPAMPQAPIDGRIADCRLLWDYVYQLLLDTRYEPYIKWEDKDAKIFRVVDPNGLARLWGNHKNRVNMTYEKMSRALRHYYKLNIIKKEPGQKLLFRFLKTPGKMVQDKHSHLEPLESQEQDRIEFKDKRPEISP
The conditions noted are these: protein: recombinant; tags: N-terminal GST; dsDNA, one strand shown. An outline of the steps:
as §1

For another assay, the target named is T11, ELF5 (Homo sapiens, UniProt Q9UKW6-2 1-255).
T11 sequence: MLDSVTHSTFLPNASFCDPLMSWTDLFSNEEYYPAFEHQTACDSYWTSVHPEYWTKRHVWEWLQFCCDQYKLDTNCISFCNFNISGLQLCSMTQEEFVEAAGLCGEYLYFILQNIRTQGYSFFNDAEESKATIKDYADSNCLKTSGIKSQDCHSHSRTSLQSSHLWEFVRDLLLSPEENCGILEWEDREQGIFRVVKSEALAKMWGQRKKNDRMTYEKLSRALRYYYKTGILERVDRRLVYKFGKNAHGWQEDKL
The conditions noted are these: protein: recombinant; tags: N-terminal GST; dsDNA, one strand shown. An outline of the steps:
as §1

In a further assay the target is T12, ETV3 (Homo sapiens, UniProt P41162-2 1-143).
T12 sequence: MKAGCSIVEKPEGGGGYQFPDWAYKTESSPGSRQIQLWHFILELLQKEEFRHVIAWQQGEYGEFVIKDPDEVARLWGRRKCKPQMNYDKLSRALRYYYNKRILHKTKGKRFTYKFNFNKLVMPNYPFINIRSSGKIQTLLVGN
The conditions noted are these: protein: recombinant; tags: N-terminal GST; dsDNA, one strand shown. An outline of the steps:
as §1

Sequence of CRX (O43186 whole entry): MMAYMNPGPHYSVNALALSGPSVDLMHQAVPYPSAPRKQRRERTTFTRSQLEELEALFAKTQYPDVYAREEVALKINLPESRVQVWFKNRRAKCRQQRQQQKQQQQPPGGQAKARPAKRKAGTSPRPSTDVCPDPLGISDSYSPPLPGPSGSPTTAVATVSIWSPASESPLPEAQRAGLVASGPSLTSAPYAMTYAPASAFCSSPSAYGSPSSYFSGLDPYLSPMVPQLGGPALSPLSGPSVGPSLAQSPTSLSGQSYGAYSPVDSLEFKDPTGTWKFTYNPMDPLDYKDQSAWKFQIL
Sequence of HSF1 (Q00613 whole entry): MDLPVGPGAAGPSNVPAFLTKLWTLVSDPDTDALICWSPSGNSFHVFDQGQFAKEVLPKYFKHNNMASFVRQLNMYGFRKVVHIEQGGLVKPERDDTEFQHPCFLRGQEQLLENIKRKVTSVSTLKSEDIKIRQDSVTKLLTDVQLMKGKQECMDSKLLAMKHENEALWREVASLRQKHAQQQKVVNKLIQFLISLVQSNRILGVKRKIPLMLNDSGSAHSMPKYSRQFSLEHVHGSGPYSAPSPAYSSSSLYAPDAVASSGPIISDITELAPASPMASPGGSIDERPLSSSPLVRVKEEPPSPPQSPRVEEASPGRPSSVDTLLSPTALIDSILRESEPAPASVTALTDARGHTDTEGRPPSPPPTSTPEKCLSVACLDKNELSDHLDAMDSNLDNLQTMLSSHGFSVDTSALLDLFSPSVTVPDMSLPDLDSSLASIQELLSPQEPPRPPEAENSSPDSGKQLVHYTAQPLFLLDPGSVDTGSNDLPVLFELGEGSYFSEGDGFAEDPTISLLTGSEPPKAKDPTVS
Sequence of ETV5 (P41161 whole entry): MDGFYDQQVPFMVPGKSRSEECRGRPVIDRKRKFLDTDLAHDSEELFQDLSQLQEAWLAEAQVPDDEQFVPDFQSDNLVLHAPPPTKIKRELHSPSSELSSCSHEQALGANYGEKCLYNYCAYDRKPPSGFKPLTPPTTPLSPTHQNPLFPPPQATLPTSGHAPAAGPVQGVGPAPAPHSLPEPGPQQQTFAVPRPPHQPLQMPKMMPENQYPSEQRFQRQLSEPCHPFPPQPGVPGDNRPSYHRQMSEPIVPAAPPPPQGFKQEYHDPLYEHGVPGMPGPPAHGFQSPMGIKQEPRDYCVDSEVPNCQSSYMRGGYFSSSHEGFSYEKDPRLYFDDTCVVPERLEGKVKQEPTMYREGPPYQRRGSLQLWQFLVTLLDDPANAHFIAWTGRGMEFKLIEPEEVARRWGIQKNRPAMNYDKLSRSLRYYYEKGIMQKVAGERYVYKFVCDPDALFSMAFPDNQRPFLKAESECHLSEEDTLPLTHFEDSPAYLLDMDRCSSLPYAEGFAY
Sequence of ELF4 (Q99607 whole entry): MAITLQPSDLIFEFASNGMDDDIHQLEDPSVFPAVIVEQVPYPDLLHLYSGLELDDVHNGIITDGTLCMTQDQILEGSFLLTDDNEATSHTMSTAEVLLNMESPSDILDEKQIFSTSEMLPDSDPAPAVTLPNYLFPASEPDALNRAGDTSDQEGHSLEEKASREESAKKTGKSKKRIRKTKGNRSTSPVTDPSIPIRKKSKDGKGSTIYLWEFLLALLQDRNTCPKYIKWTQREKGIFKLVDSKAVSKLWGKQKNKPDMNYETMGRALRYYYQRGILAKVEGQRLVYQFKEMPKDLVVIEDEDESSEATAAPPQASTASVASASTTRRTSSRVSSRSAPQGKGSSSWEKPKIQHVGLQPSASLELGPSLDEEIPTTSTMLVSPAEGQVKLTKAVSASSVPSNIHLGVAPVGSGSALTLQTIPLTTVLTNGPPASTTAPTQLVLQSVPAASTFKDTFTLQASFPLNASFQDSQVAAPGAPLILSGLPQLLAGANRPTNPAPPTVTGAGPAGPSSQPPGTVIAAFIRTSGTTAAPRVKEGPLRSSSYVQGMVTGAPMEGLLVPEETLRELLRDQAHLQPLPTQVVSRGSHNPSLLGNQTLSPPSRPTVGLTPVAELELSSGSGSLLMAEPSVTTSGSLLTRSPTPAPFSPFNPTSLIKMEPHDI

In the case of GCTGAT, the binding signal with FEV is 1.07 fold enrichment (6-mer frequency, TF over GST control); in the assay with ETV5, 1.11 fold enrichment (6-mer frequency, TF over GST control); with HSF1, 1.16 fold enrichment (6-mer frequency, TF over GST control); in the assay with SPIC it was 1.19 fold enrichment (6-mer frequency, TF over GST control); with ELF4, 1.19 fold enrichment (6-mer frequency, TF over GST control); with ELK4, 1.25 fold enrichment (6-mer frequency, TF over GST control). Besides, the binding signal in the assay with ETV2 was 1.08 fold enrichment (6-mer frequency, TF over GST control); with ELF3, 1.16 fold enrichment (6-mer frequency, TF over GST control); with CRX it was 1.39 fold enrichment (6-mer frequency, TF over GST control); with ETV1, 1.2 fold enrichment (6-mer frequency, TF over GST control); with ERF it was 1.07 fold enrichment (6-mer frequency, TF over GST control); in the assay with ETV3L, 1.18 fold enrichment (6-mer frequency, TF over GST control). Also, the binding signal in the assay with ETS2 was 1.12 fold enrichment (6-mer frequency, TF over GST control); with SPDEF, 1.07 fold enrichment (6-mer frequency, TF over GST control); with ETV7, 1.27 fold enrichment (6-mer frequency, TF over GST control); in the assay with ELF5, 1.03 fold enrichment (6-mer frequency, TF over GST control); with ETV3, 1.2 fold enrichment (6-mer frequency, TF over GST control).
